For experiment [1], the target named is Estrogen receptor (Homo sapiens) (UniProt P03372). Nature of the experiment: qHTS assay for small molecule antagonists of estrogen receptor alpha signaling (AID 588513; active = well fitted curve in the direction sought with a large enough effect in the signal ratio, with a control signal flat, not every such curve was filed as active; the % refers to the signal ratio; note: % is set by controls: 0 for no effect and ±100 for the full control effect). The method in brief: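 Beta-lactamase reporter, antagonist mode, HEK 293 GripTite cells; 0.5nM E2 stimulus, 18 h, 37 C; CCF4 dye 2 h RT; fluorescence. IC50 and efficacy from Hill fits, normalized to E2 and DMSO.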
(In general: Quantitative high-throughput screening tests each substance at several concentrations.)

Experiment [2] has the same target. Nature of the experiment: qHTS assay for small molecule agonists of estrogen receptor alpha signaling (AID 588514).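 Note: 0% = vehicle only and 100% = reference agonist; nearly all actives have a fitted effect of over 70% in size.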 The method in brief:
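EC50 and efficacy came from Hill fits of beta-lactamase reporter signal (CCF4 dye, 2 h at room temperature) scaled between DMSO and 20 nM 17-beta-estradiol. Agonist mode: HEK293 ER-alpha-UAS-bla cells in charcoal/dextran-stripped serum medium, 18 h compound exposure at 37 C.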

Experiment [3] has as its target Peroxisome proliferator-activated receptor delta (Homo sapiens) (UniProt Q03181). Nature of the experiment: qHTS assay for small molecule agonists of peroxisome proliferator-activated receptor delta signaling (AID 588534).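 Note: 0% = DMSO basal wells and 100% = positive control agonist at 10 µM.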 The method in brief:
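Agonist-mode beta-lactamase reporter readout (CCF4 dye, 2 h at RT) after 18 h at 37 °C exposure to a titration; Hill-equation fitting gave EC50 and maximal response.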

Experiment [4] concerns the target Peroxisome proliferator-activated receptor gamma (Homo sapiens) (UniProt P37231). Briefly: qHTS assay for small molecule agonists of peroxisome proliferator-activated receptor gamma signaling (AID 588536; active = well fitted curve in the direction sought with a large enough effect in the signal ratio, with a control signal flat, not every such curve was filed as active; the % refers to the signal ratio;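 note: 0% = DMSO basal wells and 100% = rosiglitazone at 2 µM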). The method in brief:
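This is an agonist-mode beta-lactamase reporter assay in HEK293 PPAR-gamma-UAS-bla cells with 1% charcoal/dextran FBS. Compound titrations ran 16 h at 37 C before CCF4 detection. EC50 and efficacy are Hill fits scaled to 2 uM rosiglitazone (100%) and DMSO basal.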

The target is the same in experiment [5]. Briefly: qHTS assay for small molecule antagonists of peroxisome proliferator-activated receptor gamma signaling (AID 588537; active = well fitted inhibition curve with a large enough effect in the signal ratio, with a control signal flat, not every such curve was filed as active; the % refers to the signal ratio;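 note: reporter cells co-stimulated with 50 nM rosiglitazone agonist during compound treatment; % of control where 0% means no effect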). The method in brief: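 Compounds are tested as concentration series for inhibition of rosiglitazone-driven (50 nM) reporter expression in GeneBLAzer PPAR-gamma-UAS-bla HEK293 cells. After 16 h at 37 C, CCF4 substrate is added for 2 h at room temperature and blue/green fluorescence is measured.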

Experiment [6] addresses Vitamin D3 receptor (Homo sapiens) (UniProt P11473). Nature of the experiment: qHTS assay for small molecule antagonists of vitamin D receptor signaling (AID 588541).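 Note: receptor activated by calcitriol during compound treatment; series mostly up to about 77 µM; % is set by controls: 0 for no effect and ±100 for the full control effect.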 The method in brief:
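VDR-UAS-bla HEK293T cells (2000/well, 2% charcoal-stripped FBS) were treated with titrated compounds plus 1-alpha,25-dihydroxyvitamin D3 (50 nM or 3 nM final) for 16 h at 37 C. CCF4 beta-lactamase fluorescence was read; Hill fits gave IC50.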

Experiment [7] has the same target. Nature of the experiment: qHTS assay for small molecule agonists of vitamin D receptor signaling (AID 588543).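 Note: 0% = DMSO basal and 100% = reference agonist control.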 The method in brief: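 β-lactamase reporter, VDR-UAS-bla HEK293T, agonist mode. Cells plated 5 h at 37 °C, compound titration 16 h at 37 °C, CCF4 dye 2 h RT, ratio 460/530 nm. Hill fit → EC50, efficacy vs 50 nM 1α,25-(OH)2D3.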
Experiment [8] concerns the target Retinoic acid receptor RXR-alpha (Homo sapiens) (UniProt P19793). Nature of the experiment: qHTS assay for small molecule agonists of retinoid X receptor alpha signaling (AID 588544).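 Note: 0% = DMSO basal wells and 100% = reference agonist.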
A short description of experiment [9]: qHTS assay for small molecule antagonists of retinoid X receptor alpha signaling (AID 588546; active = well fitted inhibition curve with a large enough effect in the signal ratio, with a control signal flat, not every such curve was filed as active; the % refers to the signal ratio;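 note: cells stimulated with 9-cis-retinoic acid as agonist; % is set by controls: 0 for no effect and ±100 for the full control effect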). The note with it: HEK293T RXRa-UAS-bla, beta-lactamase ratio, antagonist mode; measured here: W530 green channel, cytotoxicity proxy. Put shortly: (§1)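 Beta-lactamase reporter inhibition, read as CCF4 fluorescence ratio (ex 405, em 460/530 nm) after 2 h at RT. HEK293T UAS-bla cells, 2500/well, were stimulated with 9-cis-RA at 500 or 100 nM final alongside test compound for 18 h at 37 C.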

Experiment [10] concerns the target Retinoic acid receptor RXR-alpha (Homo sapiens) (UniProt P19793). The description is as above. The note with it: HEK293T RXRa-UAS-bla, beta-lactamase ratio, antagonist mode. The method in brief:
as §1

For experiment [11], the target named is Thyroid hormone receptor beta (Homo sapiens) (UniProt P10828). Briefly: qHTS assay for small molecule antagonists of thyroid hormone receptor beta signaling (AID 588547; active = well fitted inhibition curve with a large enough effect in the signal ratio, with a control signal flat, not every such curve was filed as active; the % refers to the signal ratio;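 note: cells stimulated with 0.4 nM T3 agonist during compound exposure; series mostly up to about 77 µM; % is set by controls: 0 for no effect and ±100 for the full control effect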). Particulars: TR-UAS-bla HEK293, beta-lactamase ratio, antagonist mode, 18 h. Put shortly: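 TR-UAS-bla GripTite HEK293 cells in 2% charcoal/dextran FBS medium were preincubated 4 h at 37 C, given compound (0.59 nM to 92 uM) plus 0.4 nM T3 (final) for 18 h, then CCF4 for 2 h at RT; Hill fit gave IC50.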

Experiment [12] is described as follows: qHTS assay for environmental chemicals that activate the Aryl hydrocarbon Receptor (AhR) signaling pathway (AID 651777; active = well fitted curve in the direction sought with a large enough effect; an effect the other way counts as inactive or inconclusive; note: % of control where 0% means no effect; nearly all actives have a fitted effect of over 15% in size). The note with it: 1A2-DRE human hepatoma cells, luciferase, 24 h; activation: stronger effect = higher value. Put shortly:
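Quantitative HTS in stably transfected human liver-derived cells whose luciferase gene sits downstream of the CYP1A2 promoter and dioxin response element. After 24 hr exposure at 37 C, One-Glo luminescence was measured.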

The target of experiment [13] is Peroxisome proliferator-activated receptor alpha (Homo sapiens) (UniProt Q07869). Briefly: qHTS assay for small molecule agonists of the peroxisome proliferator-activated receptor alpha (PPARalpha) signaling pathway (AID 651778; active = well fitted curve in the direction sought with a large enough effect; an effect the other way counts as inactive or inconclusive; note: % of control where 0% means no effect). Particulars: PathHunter PPARalpha complementation, chemiluminescence, 6 h; max response: stronger effect = higher value. The method in brief:
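Cells plated at 2,000/well and held overnight at 37 C, 5% CO2, then compound added by pin tool for 6 hr; after PathHunter detection reagent and 60 min at room temperature, chemiluminescence from enzyme complementation was read.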

Experiment [14] can be described thus: qHTS assay for small molecule agonists of the antioxidant response element (ARE) signaling pathway measured by Nrf2-dependant transcriptional activity (AID 720636; active = well fitted curve in the direction sought with a large enough effect in the repeat runs; an effect the other way counts as inactive or inconclusive; note: % of control where 0% means no effect). The method in brief: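 Quantitative HTS format in HepG2 cells stably expressing an ARE-luciferase reporter; 16 hr compound treatment at 37 C, luciferase signal detected with ONE-Glo.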
Experiment [15] in a line: qHTS assay for small molecule agonists of the antioxidant response element (ARE) signaling pathway measured by Nrf2-dependant transcriptional activity - cell viability counter screen (AID 720653; active = well fitted curve in the direction sought with a large enough effect in the repeat runs; an effect the other way counts as inactive or inconclusive; note: % is set by controls: 0 for no effect and ±100 for the full control effect). Particulars: ARE-bla HepG2 viability, CellTiter-Glo ATP luminescence, 16 h; max response: stronger effect = lower value. The method in brief: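 ARE-bla HepG2 cells (2,000/well) rested 5 hrs at 37C/5% CO2, then exposed to compounds in DMSO for 16 hrs. Viability was read in the same wells as intracellular ATP by luminescence, 30 min at room temperature after reagent addition.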

The nature of experiment [16]: qHTS assay for cell viability of HEK293 cells (AID 743288; active = well fitted curve in the direction sought with a large enough effect; an effect the other way counts as inactive or inconclusive; note: % is set by controls: 0 for no effect and ±100 for the full control effect; nearly all actives have a fitted effect of over 50% in size). Particulars: ATP luminescence (CellTiter-Glo), 18 h; max response: stronger effect = lower value. Put shortly: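 ATP luminescence (CellTiter-Glo) reports metabolically competent cell number after parental HEK293 cells, 2,000/well, were treated with DMSO-dissolved compounds for 18 h at 37 C; reagent incubation 30 min, room temperature.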

The target of experiment [17] is Nuclear receptor subfamily 1 group I member 2 (Rattus norvegicus) (UniProt Q9R1A7). Briefly: qHTS assay for small molecule activators of the rat pregnane X receptor (rPXR) signaling pathway (AID 651751; call rule not given here; note: 0% is about no effect). Particulars: rPXR reporter cells, luciferase (One-Glo), 24 h.
In experiment [18] the target is Thyroid hormone receptor beta (Homo sapiens) (UniProt P10828). Briefly: qHTS assay for small molecule agonists of thyroid hormone receptor beta signaling (AID 588545). Put shortly:
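In this cell-based screen, titrated compounds act on HEK 293 cells held in medium with 2% charcoal/dextran FBS, NEAA and pyruvate for 18 hrs at 37 C. Responses are expressed relative to T3 (10 nM) as 100% and basal DMSO as 0%.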

Experiment [19] in a line: qHTS assay for cell viability of the p53RE-bla HCT-116 cell line (AID 743292; active = well fitted curve in the direction sought with a large enough effect; an effect the other way counts as inactive or inconclusive; note: % is set by controls: 0 for no effect and ±100 for the full control effect; nearly all actives have a fitted effect of over 55% in size). The method in brief:
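Viability of compound-treated p53RE-bla HCT-116 cells is taken from ATP-dependent luciferase luminescence. Treatment lasts 16 h at 37 C after a 5 h settling period; detection follows 30 min at room temperature.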

The nature of experiment [20]: qHTS assay for small molecule activators of the p53 signaling pathway (AID 651743; active = well fitted activation curve with a large enough effect in the signal ratio, not every such curve was filed as active; the % refers to the signal ratio; note: series mostly up to about 92 µM; % of control where 0% means no effect). The note with it: HCT-116 p53RE-bla, beta-lactamase FRET ratio, 16 h; activation: stronger effect = higher value. Put shortly: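 Agonist-mode quantitative HTS in HCT-116 cells carrying a p53-response-element beta-lactamase reporter; 16 h compound treatment at 37 C, then FRET substrate loading for 2 h at room temperature and fluorescence read.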

Records with an inconclusive call do not appear. Activity calls are given as the source filed them. Unless noted, calls come from the whole dose curve.

Peroxisome proliferator-activated receptor gamma (Homo sapiens), sequence (P37231 whole entry, looked up): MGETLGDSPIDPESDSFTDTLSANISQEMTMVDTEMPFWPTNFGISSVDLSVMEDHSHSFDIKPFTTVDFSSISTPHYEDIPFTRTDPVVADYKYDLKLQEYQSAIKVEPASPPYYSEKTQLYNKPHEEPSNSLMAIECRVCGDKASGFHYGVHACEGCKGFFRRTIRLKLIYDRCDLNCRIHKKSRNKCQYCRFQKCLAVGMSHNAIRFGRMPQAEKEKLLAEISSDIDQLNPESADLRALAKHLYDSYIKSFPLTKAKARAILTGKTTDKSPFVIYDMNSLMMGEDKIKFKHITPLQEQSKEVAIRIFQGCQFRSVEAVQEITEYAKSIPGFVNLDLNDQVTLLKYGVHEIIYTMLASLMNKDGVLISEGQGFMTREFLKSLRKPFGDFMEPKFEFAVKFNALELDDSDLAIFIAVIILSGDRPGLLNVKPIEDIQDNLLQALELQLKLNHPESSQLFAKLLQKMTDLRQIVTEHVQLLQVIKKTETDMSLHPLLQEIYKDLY
Nuclear receptor subfamily 1 group I member 2 (Rattus norvegicus), sequence (Q9R1A7 whole entry, looked up): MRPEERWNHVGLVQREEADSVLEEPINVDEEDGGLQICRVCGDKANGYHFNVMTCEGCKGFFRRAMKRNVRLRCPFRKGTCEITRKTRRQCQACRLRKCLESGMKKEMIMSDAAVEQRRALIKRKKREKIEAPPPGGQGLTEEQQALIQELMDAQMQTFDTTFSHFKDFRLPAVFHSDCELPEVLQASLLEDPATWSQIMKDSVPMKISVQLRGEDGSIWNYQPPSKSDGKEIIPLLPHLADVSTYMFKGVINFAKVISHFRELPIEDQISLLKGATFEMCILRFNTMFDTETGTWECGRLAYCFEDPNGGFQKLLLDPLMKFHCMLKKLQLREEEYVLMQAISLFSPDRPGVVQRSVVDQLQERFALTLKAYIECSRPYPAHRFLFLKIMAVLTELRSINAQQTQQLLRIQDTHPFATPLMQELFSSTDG
Vitamin D3 receptor (Homo sapiens), sequence (P11473 whole entry, looked up): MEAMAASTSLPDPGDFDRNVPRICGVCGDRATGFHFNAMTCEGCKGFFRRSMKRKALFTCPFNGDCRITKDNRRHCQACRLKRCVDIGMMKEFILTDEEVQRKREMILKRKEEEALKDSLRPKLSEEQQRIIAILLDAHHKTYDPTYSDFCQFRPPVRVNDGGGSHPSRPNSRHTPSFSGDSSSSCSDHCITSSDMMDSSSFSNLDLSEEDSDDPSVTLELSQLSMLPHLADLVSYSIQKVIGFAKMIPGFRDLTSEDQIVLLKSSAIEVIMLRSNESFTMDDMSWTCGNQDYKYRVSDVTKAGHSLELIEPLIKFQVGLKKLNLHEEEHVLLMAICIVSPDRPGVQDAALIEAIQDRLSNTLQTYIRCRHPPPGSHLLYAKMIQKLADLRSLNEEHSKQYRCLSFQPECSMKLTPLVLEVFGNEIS
Retinoic acid receptor RXR-alpha (Homo sapiens), sequence (P19793 whole entry, looked up): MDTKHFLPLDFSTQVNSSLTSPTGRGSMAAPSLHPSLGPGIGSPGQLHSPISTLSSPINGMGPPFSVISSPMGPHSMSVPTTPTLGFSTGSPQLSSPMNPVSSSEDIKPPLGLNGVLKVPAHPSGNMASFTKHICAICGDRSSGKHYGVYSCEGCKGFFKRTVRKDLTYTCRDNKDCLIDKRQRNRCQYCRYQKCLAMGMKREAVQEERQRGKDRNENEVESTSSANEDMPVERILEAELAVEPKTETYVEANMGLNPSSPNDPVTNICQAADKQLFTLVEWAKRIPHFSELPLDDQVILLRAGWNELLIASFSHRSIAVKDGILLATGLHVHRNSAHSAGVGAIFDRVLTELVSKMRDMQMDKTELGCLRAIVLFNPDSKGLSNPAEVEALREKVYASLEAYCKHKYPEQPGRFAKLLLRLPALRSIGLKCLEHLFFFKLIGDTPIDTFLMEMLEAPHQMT
Peroxisome proliferator-activated receptor alpha (Homo sapiens), sequence (Q07869 whole entry, looked up): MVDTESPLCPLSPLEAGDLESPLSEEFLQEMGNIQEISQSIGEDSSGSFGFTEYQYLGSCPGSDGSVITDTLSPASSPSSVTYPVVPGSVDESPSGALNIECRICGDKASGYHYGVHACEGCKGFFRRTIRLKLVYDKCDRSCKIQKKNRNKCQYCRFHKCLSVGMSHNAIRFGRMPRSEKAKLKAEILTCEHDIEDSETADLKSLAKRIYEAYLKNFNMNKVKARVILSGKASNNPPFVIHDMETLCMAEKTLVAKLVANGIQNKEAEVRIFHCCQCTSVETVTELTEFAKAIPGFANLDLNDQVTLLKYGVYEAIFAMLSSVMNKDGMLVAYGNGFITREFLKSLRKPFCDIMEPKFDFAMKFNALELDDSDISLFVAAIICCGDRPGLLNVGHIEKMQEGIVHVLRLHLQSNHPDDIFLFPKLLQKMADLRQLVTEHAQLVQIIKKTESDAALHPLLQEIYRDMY
Thyroid hormone receptor beta (Homo sapiens), sequence (P10828 whole entry, looked up): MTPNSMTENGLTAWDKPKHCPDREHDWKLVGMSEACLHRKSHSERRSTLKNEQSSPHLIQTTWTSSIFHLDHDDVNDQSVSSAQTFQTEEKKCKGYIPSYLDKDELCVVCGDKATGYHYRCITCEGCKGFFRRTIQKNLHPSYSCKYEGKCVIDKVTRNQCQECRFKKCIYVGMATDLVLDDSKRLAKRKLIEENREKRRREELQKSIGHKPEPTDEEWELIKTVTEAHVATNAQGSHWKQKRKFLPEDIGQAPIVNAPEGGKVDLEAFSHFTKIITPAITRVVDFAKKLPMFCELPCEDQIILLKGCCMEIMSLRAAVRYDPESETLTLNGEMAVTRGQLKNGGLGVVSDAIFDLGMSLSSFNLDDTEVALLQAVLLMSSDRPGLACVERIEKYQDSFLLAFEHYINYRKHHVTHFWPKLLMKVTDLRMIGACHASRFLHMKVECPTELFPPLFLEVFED
Estrogen receptor (Homo sapiens), sequence (P03372 whole entry, looked up): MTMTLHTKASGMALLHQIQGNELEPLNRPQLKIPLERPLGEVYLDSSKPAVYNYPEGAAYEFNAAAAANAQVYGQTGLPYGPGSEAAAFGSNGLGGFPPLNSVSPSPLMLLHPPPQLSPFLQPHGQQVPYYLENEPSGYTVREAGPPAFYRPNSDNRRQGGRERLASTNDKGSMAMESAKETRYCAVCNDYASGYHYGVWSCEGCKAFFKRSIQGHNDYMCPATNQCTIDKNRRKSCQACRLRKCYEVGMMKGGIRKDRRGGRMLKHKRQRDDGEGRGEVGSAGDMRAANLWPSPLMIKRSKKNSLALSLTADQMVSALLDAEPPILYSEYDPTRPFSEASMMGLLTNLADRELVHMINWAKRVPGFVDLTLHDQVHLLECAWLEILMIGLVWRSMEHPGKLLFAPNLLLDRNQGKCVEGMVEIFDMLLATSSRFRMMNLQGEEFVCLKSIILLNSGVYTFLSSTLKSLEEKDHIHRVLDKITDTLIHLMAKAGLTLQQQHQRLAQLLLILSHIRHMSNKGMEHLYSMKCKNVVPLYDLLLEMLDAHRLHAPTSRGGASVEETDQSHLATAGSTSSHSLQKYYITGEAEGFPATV
Peroxisome proliferator-activated receptor delta (Homo sapiens), sequence (Q03181 whole entry, looked up): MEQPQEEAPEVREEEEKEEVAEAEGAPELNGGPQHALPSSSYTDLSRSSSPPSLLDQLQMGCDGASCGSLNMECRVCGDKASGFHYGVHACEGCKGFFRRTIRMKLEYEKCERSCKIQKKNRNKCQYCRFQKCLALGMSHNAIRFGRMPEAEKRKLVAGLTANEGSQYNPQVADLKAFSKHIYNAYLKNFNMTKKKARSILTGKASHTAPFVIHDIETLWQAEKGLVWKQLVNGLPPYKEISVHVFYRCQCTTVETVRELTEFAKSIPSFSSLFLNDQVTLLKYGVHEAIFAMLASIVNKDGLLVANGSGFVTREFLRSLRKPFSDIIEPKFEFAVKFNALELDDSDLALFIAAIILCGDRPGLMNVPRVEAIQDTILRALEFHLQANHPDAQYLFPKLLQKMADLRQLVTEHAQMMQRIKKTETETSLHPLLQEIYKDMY

For the molecule `CNC(=O)Oc1cc(C)cc(C(C)C)c1`, the Potency entry in [1], in [2], in experiment [4], in [5], in [6] and in [8] was “inactive” each time. Moreover, the Potency result in [14] was “inactive”. Also, the molecule was called inactive in [3] and in experiment [7]. The max response in experiment [9] is -5.53%; in experiment [10], -3.46% (inactive); in experiment [13], 4.47% (inactive); in experiment [15], 3.5% (inactive); in experiment [16] it was -6.56% (inactive); in experiment [17], -3.71% (inactive). In experiment [11], the activity change % (negative = inhibition) is 4.48% (inactive). Moreover, the activation in [12] is 0.548% (inactive).
For the molecule `Clc1ccccc1-c1nnc(-c2ccccc2Cl)nn1`, the Potency result in experiment [1], in experiment [2], in experiment [4], in [5], in experiment [6] and in experiment [8] was “inactive” in each case. Besides, the Potency entry in [18] and in experiment [19] was “inactive” throughout. In addition, the molecule was called inactive in experiment [3] and in [7]. Moreover, the max response in experiment [9] was -19.7%; in [13] it was -0.0144% (inactive); in experiment [15], -3% (inactive); in experiment [16], -8.84% (inactive). In addition, the activation in experiment [12] was 9.84% (inactive).
For the molecule `Cc1cc(Cl)ccc1OC(C)C(=O)O` (stereo not given), the Potency result in experiment [1], in [2], in experiment [5], in [8], in experiment [18] and in experiment [14] was “inactive” throughout. Further, the max response in [9] is -2.86%; in experiment [10] it was -2.46% (inactive); in experiment [13], 2.19% (inactive); in experiment [15], -3.1% (inactive); in experiment [17] it was -0.122% (inactive). Besides, the activity change % (negative = inhibition) in [11] is -3.04% (inactive).
For `c1cc2c3c(cccc3c1)CC2`, the Potency entry in [1], in experiment [4], in experiment [5], in [8], in experiment [18] and in experiment [14] was “inactive” in each case. For the same molecule, the Potency result in experiment [19] was “inactive”. Moreover, in experiment [3], the call was inactive. Further, the max response was -4.84% in experiment [9]; -3.28% (inactive) in [10]; -0.57% (inactive) in experiment [13]; 18.9% (inactive) in experiment [15]; -7.08% (inactive) in [16]; 0.0529% (inactive) in [17]. Also, the activity change % (negative = inhibition) in experiment [11] is 3.51% (inactive). For the same molecule, the activation in experiment [20] is 5.25% (inactive); in [12], 0.274% (inactive).
As for `O=C1NCCN1Cc1ccc(Cl)nc1`, the Potency result in experiment [1], in [4], in experiment [6], in experiment [8], in [18] and in experiment [14] was “inactive” throughout. The Potency entry in experiment [19] is “inactive”. The result in experiment [3] was inactive. Besides, the max response is -14.8% in experiment [9]; -5.19% (inactive) in [10]; -0.72% (inactive) in experiment [13]; 1.67% (inactive) in experiment [15]; 1.96% (inactive) in [16]; 1.46% (inactive) in [17]. Besides, the activity change % (negative = inhibition) in [11] was 2.45% (inactive). For the same molecule, the activation in experiment [20] is -0.206% (inactive); in experiment [12] it was -0.434% (inactive).
As for `CCNc1nc(NCC)nc(SC)n1`, the Potency entry in experiment [1], in experiment [2], in experiment [4], in experiment [6], in [8] and in experiment [18] was “inactive” in each case. For the same molecule, the Potency result in experiment [14] and in [19] was “inactive” throughout. Further, the result in experiment [7] was inactive. Moreover, the max response in experiment [9] was -14%; in experiment [10], -3.26% (inactive); in [13] it was 0.186% (inactive); in experiment [15] it was 8.18% (inactive); in experiment [16], -5.22% (inactive); in experiment [17], 1.83% (inactive). Besides, in experiment [11], the activity change % (negative = inhibition) was -6.04% (inactive). In experiment [20], the activation was -3.86% (inactive).
